Holding throughout (conditions): modulator concentration 10 µM
Experiment [1] has as its system RAW-Dual (murine macrophage reporter line). As to the kind of experiment: NF-kB reporter (SEAP) activity fold change vs agonist alone; higher = enhanced NF-kB activity. Put shortly:
(§1)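 Compound reached 10 μM final in each well by pin transfer, onto RAW-Dual murine macrophage reporter cells seeded at 50 000 per well in 384-well plates. After 1 hour at 37 °C, the cells were stimulated overnight with a PRR agonist. SEAP in the supernatant was read with QUANTI-Blue at 620 nm absorbance for NF-κB, and Lucia luciferase was read with QUANTI-Luc luminescence for IRF. Each signal was turned into fold change against the mean agonist-only control on the same plate, and two replicate plates were averaged with propagated errors.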

The test system is the same in experiment [2]. Briefly: IRF reporter (Lucia luciferase) activity fold change vs agonist alone; higher = enhanced IRF activity. Put shortly:
as §1

For experiment [3] the test system is unchanged. As to the kind of experiment: viability score (confluency relative to resting cells, overnight) (fraction); higher = more viable, active = viable (0.7 or more). The method, boiled down: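 RAW-Dual macrophages in 384-well plates were treated overnight with compound at 10 μM final. IncuCyte imaging recorded confluency, and IncuCyte software built two confluency masks across every imaged well. The viability score expresses confluency relative to resting cells and was judged against a cutoff, which a compound met only if both masks exceeded 70% of resting cells.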

Where [4] appears, read: agonist: CpG ODN 1826 0.5 ug/mL.

± gives the standard deviation.

For the compound `C[C@@H]1CCN(C(=O)CC#N)C[C@@H]1N(C)c1ncnc2[nH]ccc12.O=C(O)CC(O)(CC(=O)O)C(=O)O`, the results for the NF-kB reporter in experiment [1] (setting [4]), in experiment [1] (agonist: LPS 0.1 ug/mL) and in experiment [1] (agonist: MPLA […]) were 1.05 ± 0.29, 0.628 ± 0.047 and 0.885 ± 0.06, respectively. Besides, the IRF reporter turned out to be 0.182 ± 0.0066 in experiment [2] (agonist: 3'3'-cGAMP 10 ug/mL), 0.366 ± 0.056 in experiment [2] (agonist: LPS 0.1 ug/mL) and 0.507 ± 0.1 in experiment [2] (agonist: MPLA […]). Also, the viability score in experiment [3] was 0.603 (inactive).
As for `CCN(C=Nc1sc2c(c1C#N)CC(C)(C)NC2(C)C)CC`, the NF-kB reporter in experiment [1] (setting [4]) came to 0.759 ± 0.059; in experiment [1] (agonist: LPS 0.1 ug/mL) it was 0.93 ± 0.054; in experiment [1] (agonist: MPLA […]), 0.901 ± 0.093. Moreover, the IRF reporter in experiment [2] (agonist: 3'3'-cGAMP 10 ug/mL) was 0.969 ± 0.044; in experiment [2] (agonist: LPS 0.1 ug/mL) it was 1.24 ± 0.071; in experiment [2] (agonist: MPLA […]), 1.29 ± 0.22. The viability score in experiment [3] is 0.992 (active).
As to `Cc1ccccc1OCC(O)CO` (stereo unspecified), the values for the NF-kB reporter in experiment [1] (setting [4]), in experiment [1] (agonist: LPS 0.1 ug/mL) and in experiment [1] (agonist: MPLA […]) were 0.813 ± 0.22, 1.08 ± 0.054 and 0.955 ± 0.07, respectively. Also, the results for the IRF reporter in experiment [2] (agonist: 3'3'-cGAMP 10 ug/mL), in experiment [2] (agonist: LPS 0.1 ug/mL) and in experiment [2] (agonist: MPLA […]) were 0.93 ± 0.058, 0.951 ± 0.13 and 1.02 ± 0.12, respectively. In addition, the viability score in experiment [3] was 0.997 (active).
In the case of `O=C(O)c1cc(NC(=O)c2ccc(Cl)c([N+](=O)[O-])c2)cc(C(=O)O)c1`, the NF-kB reporter in experiment [1] (setting [4]) is 1.08 ± 0.11; in experiment [1] (agonist: LPS 0.1 ug/mL) it was 0.973 ± 0.064; in experiment [1] (agonist: MPLA […]), 1.02 ± 0.045. The IRF reporter in experiment [2] (agonist: 3'3'-cGAMP 10 ug/mL) is 1.03 ± 0.19; in experiment [2] (agonist: LPS 0.1 ug/mL), 1.04 ± 0.088; in experiment [2] (agonist: MPLA […]), 1.08 ± 0.17. In addition, in experiment [3], the viability score is 1 (active).
Consider `CC(C)CSc1nnc2c(n1)[nH]c1ccccc12`, for which the NF-kB reporter in experiment [1] (setting [4]) is 1.06 ± 0.083; in experiment [1] (agonist: LPS 0.1 ug/mL) it was 1.01 ± 0.072; in experiment [1] (agonist: MPLA […]) it was 0.967 ± 0.039. Further, the IRF reporter in experiment [2] (agonist: 3'3'-cGAMP 10 ug/mL) turned out to be 0.955 ± 0.2; in experiment [2] (agonist: LPS 0.1 ug/mL) it was 1.05 ± 0.047; in experiment [2] (agonist: MPLA […]) it was 0.885 ± 0.14. Moreover, the viability score in experiment [3] is 0.998 (active).
On to `Cn1c(=O)cc(N2CCC[C@@H](N)C2)n(Cc2ccccc2C#N)c1=O`, for which the NF-kB reporter in experiment [1] (setting [4]) was 1.19 ± 0.25; in experiment [1] (agonist: LPS 0.1 ug/mL), 1.25 ± 0.28; in experiment [1] (agonist: MPLA […]), 2.23 ± 1.3. Further, the IRF reporter in experiment [2] (agonist: 3'3'-cGAMP 10 ug/mL) was found to be 0.958 ± 0.031; in experiment [2] (agonist: LPS 0.1 ug/mL) it was 1.3 ± 0.35; in experiment [2] (agonist: MPLA […]) it was 1.33 ± 0.26. Further, the viability score in experiment [3] is 0.99 (active).
Consider `COc1ccc(CC(=O)N2CCCc3ccccc32)cc1OC`, for which the NF-kB reporter came out at 0.909 ± 0.078 in experiment [1] (setting [4]), 0.778 ± 0.054 in experiment [1] (agonist: LPS 0.1 ug/mL) and 1.01 ± 0.09 in experiment [1] (agonist: MPLA […]). In addition, the IRF reporter stood at 0.973 ± 0.046 in experiment [2] (agonist: 3'3'-cGAMP 10 ug/mL), 1.41 ± 0.1 in experiment [2] (agonist: LPS 0.1 ug/mL) and 1.6 ± 0.17 in experiment [2] (agonist: MPLA […]). Besides, the viability score in experiment [3] is 1.02 (active).
Consider `CCN(CC)c1ccc(C=NN2C(=O)c3ccccc3C2=O)cc1`, for which the NF-kB reporter came out at 1.05 ± 0.088 in experiment [1] (setting [4]), 1.08 ± 0.07 in experiment [1] (agonist: LPS 0.1 ug/mL) and 1.01 ± 0.061 in experiment [1] (agonist: MPLA […]). Besides, the values for the IRF reporter in experiment [2] (agonist: 3'3'-cGAMP 10 ug/mL), in experiment [2] (agonist: LPS 0.1 ug/mL) and in experiment [2] (agonist: MPLA […]) were 0.827 ± 0.04, 1.05 ± 0.1 and 1.11 ± 0.15, respectively. The viability score in experiment [3] was 0.994 (active).
Regarding `Cn1nc(CNS(=O)(=O)c2cccc(C(F)(F)F)c2)c2c1CCOC2`, the NF-kB reporter in experiment [1] (setting [4]) came to 1.13 ± 0.34; in experiment [1] (agonist: LPS 0.1 ug/mL) it was 1.08 ± 0.061; in experiment [1] (agonist: MPLA […]), 1.02 ± 0.065. The IRF reporter was found to be 0.955 ± 0.035 in experiment [2] (agonist: 3'3'-cGAMP 10 ug/mL), 1.05 ± 0.13 in experiment [2] (agonist: LPS 0.1 ug/mL) and 1.12 ± 0.11 in experiment [2] (agonist: MPLA […]). Further, the viability score in experiment [3] is 1 (active).
Consider `O=C1C(N2CCC(O)C2)CCN1CC(F)(F)F` (stereo unspecified), for which the NF-kB reporter in experiment [1] (setting [4]) worked out at 0.992 ± 0.12; in experiment [1] (agonist: LPS 0.1 ug/mL), 1.04 ± 0.1; in experiment [1] (agonist: MPLA […]), 0.876 ± 0.086. The IRF reporter came out at 1.03 ± 0.053 in experiment [2] (agonist: 3'3'-cGAMP 10 ug/mL), 1.22 ± 0.079 in experiment [2] (agonist: LPS 0.1 ug/mL) and 1.24 ± 0.15 in experiment [2] (agonist: MPLA […]). Moreover, in experiment [3], the viability score was 1.01 (active).
In the case of `COc1ccc(NC(=O)CN(c2ccc(C)c(C)c2)S(C)(=O)=O)cc1Cl`, the NF-kB reporter came out at 0.912 ± 0.096 in experiment [1] (setting [4]), 1.14 ± 0.12 in experiment [1] (agonist: LPS 0.1 ug/mL) and 0.886 ± 0.032 in experiment [1] (agonist: MPLA […]). Besides, the IRF reporter came out at 0.857 ± 0.14 in experiment [2] (agonist: 3'3'-cGAMP 10 ug/mL), 0.973 ± 0.045 in experiment [2] (agonist: LPS 0.1 ug/mL) and 0.858 ± 0.079 in experiment [2] (agonist: MPLA […]). For the same compound, the viability score in experiment [3] is 1 (active).
On to `COc1ccc2cc(Br)ccc2c1CC(N)=O`, for which the NF-kB reporter in experiment [1] (setting [4]) was 1.09 ± 0.086; in experiment [1] (agonist: LPS 0.1 ug/mL), 1.07 ± 0.12; in experiment [1] (agonist: MPLA […]) it was 1.04 ± 0.046. The IRF reporter is 0.89 ± 0.13 in experiment [2] (agonist: 3'3'-cGAMP 10 ug/mL), 1.07 ± 0.072 in experiment [2] (agonist: LPS 0.1 ug/mL) and 0.961 ± 0.14 in experiment [2] (agonist: MPLA […]). Besides, in experiment [3], the viability score is 0.968 (active).
As to `Oc1ccc(N=Cc2ccccc2O)cc1`, the NF-kB reporter in experiment [1] (setting [4]) came out at 1.35 ± 0.17; in experiment [1] (agonist: LPS 0.1 ug/mL), 1.24 ± 0.086; in experiment [1] (agonist: MPLA […]), 1.51 ± 0.1. Besides, the values for the IRF reporter in experiment [2] (agonist: 3'3'-cGAMP 10 ug/mL), in experiment [2] (agonist: LPS 0.1 ug/mL) and in experiment [2] (agonist: MPLA […]) were 0.491 ± 0.11, 0.733 ± 0.043 and 0.839 ± 0.14, respectively. Moreover, the viability score in experiment [3] is 0.584 (inactive).

The record behind these values is the supplement of paper PMC10646978.
